According to paper PMC7862700, “An all-to-all approach to the identification of sequence-specific readers for epigenetic DNA modifications on cytosine”:

Legend:
Test in all cases: DAPPL (digital affinity profiling via proximity ligation, sequencing); 10 mM Tris-HCl pH 7.5, 50 mM NaCl, 1 mM DTT, 4% glycerol, room temperature, 30 min; GST-TFs on glutathione beads, 16-mer random dsDNA library, 0.1% formaldehyde crosslink after washing; high values mean tight binding
FLI1 = biological target: T1, FLI1 (Homo sapiens, UniProt Q01543 1-452); conditions: protein: recombinant; tags: N-terminal GST; dsDNA, one strand shown
T1 sequence: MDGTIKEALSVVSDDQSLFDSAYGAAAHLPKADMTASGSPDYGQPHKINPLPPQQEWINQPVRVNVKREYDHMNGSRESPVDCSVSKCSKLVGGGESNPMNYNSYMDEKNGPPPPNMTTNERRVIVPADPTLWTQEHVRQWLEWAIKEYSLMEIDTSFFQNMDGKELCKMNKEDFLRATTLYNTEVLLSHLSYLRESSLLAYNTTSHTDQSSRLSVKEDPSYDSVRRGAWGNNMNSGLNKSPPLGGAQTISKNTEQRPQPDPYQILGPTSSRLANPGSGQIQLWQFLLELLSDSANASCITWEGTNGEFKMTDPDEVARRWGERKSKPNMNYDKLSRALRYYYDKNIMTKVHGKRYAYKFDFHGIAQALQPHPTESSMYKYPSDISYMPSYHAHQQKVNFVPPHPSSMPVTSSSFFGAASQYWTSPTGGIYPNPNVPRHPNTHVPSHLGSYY
Method in brief: (§1)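 Pools of DNA-barcoded human transcription factors, expressed in yeast as GST fusions on glutathione beads and combined with a tag-only sample, were incubated with 200 nmole of a 16-mer random double-stranded DNA library. Incubation took 30 min at room temperature in Tris/NaCl/DTT/glycerol buffer and was followed by washing, 0.1% formaldehyde crosslinking, proximity ligation (BsaI/T4 ligase, 1 h, 37 °C), PCR amplification and sequencing on an Illumina NextSeq500. Binding signal is the ratio of a hexamer's read frequency for a factor to its frequency for the tag-only sample.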

ELK1 = biological target: T2, ELK1 (Homo sapiens, UniProt P19419 1-428); conditions: protein: recombinant; tags: N-terminal GST; dsDNA, one strand shown
T2 sequence: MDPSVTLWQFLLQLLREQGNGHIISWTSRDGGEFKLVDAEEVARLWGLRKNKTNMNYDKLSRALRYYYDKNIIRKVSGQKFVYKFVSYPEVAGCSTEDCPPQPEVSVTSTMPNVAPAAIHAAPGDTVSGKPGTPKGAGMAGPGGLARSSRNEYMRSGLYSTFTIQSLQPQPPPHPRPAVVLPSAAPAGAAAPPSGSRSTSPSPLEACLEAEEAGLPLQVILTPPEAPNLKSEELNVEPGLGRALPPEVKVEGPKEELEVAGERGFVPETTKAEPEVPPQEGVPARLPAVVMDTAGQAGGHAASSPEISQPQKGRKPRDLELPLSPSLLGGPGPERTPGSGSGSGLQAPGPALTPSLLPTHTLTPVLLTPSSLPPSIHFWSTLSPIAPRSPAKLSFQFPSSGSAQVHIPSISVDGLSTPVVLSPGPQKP
Method in brief: as §1

GABPA = biological target: T3, GABPA (Homo sapiens, UniProt Q06546 1-454); conditions: protein: recombinant; tags: N-terminal GST; dsDNA, one strand shown
T3 sequence: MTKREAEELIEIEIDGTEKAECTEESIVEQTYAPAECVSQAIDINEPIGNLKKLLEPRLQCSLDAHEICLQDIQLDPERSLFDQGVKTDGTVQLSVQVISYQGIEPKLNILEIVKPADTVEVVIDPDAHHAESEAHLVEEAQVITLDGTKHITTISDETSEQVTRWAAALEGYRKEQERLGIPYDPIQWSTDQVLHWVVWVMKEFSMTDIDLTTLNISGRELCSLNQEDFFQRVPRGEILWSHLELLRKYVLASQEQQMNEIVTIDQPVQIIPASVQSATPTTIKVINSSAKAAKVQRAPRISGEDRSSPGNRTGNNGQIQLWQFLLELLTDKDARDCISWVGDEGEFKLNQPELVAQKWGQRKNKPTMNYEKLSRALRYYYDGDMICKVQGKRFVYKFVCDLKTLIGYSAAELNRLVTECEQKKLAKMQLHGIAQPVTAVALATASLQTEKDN
Method in brief: as §1

ERG = biological target: T4, ERG (Homo sapiens, UniProt P11308 1-479); conditions: protein: recombinant; tags: N-terminal GST; dsDNA, one strand shown
T4 sequence: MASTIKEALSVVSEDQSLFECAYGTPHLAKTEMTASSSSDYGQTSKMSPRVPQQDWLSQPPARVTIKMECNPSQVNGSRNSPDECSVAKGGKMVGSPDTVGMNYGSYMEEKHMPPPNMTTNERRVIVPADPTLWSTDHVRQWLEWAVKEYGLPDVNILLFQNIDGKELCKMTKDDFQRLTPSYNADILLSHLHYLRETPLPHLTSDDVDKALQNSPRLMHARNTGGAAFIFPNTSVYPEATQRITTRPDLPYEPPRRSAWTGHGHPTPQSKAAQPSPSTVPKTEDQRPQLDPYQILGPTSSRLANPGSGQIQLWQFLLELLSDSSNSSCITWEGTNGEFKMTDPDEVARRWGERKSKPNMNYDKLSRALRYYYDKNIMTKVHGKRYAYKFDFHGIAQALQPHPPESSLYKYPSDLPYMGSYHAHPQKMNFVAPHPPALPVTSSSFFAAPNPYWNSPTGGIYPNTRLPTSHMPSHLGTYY
Method in brief: as §1

ELF1 = ELF1 (Homo sapiens, UniProt P32519 1-619); conditions: protein: recombinant; tags: N-terminal GST; dsDNA, one strand shown
Chain of ELF1 (P32519 whole entry): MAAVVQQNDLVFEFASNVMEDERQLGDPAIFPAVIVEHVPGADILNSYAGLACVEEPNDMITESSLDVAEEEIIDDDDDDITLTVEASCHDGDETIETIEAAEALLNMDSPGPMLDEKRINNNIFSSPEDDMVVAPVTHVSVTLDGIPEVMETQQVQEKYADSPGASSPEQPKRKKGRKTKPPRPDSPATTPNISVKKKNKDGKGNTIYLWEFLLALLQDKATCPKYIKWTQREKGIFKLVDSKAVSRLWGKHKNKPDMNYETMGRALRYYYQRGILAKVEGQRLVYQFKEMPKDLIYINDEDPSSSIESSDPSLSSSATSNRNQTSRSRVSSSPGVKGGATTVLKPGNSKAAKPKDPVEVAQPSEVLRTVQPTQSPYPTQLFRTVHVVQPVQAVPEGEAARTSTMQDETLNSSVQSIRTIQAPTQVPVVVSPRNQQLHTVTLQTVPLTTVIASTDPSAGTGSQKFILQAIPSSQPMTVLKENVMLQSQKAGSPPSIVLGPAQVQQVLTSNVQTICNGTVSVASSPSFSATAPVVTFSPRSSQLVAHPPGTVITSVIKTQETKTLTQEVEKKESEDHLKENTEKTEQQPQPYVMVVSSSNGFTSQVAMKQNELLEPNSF
Method in brief: as §1

EHF = biological target: T5, EHF (Homo sapiens, UniProt Q9NZC4 1-300); conditions: protein: recombinant; tags: N-terminal GST; dsDNA, one strand shown
T5 sequence: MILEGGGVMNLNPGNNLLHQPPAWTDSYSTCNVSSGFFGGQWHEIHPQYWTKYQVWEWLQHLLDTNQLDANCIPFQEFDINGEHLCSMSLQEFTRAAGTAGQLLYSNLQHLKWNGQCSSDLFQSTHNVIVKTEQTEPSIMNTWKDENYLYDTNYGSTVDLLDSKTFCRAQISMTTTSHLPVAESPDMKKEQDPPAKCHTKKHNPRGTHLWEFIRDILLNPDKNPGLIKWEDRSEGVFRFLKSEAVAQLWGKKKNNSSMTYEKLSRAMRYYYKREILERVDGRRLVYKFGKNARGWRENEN
Method in brief: as §1

SPI1 = SPI1 (Homo sapiens, UniProt P17947 1-270); conditions: protein: recombinant; tags: N-terminal GST; dsDNA, one strand shown
Method in brief: as §1

ELK3 = biological target: T6, ELK3 (Homo sapiens, UniProt P41970 1-407); conditions: protein: recombinant; tags: N-terminal GST; dsDNA, one strand shown
T6 sequence: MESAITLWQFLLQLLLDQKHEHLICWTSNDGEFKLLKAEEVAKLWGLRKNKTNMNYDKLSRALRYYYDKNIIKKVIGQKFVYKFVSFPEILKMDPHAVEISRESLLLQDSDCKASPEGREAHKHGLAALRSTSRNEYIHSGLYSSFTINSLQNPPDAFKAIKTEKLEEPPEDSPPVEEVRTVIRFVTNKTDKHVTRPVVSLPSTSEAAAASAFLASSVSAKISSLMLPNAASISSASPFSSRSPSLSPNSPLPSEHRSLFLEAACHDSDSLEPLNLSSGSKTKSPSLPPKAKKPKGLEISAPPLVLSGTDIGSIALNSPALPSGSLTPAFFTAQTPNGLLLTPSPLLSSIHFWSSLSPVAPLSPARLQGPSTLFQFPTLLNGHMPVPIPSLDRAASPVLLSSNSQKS
Method in brief: as §1

FEV = biological target: T7, FEV (Homo sapiens, UniProt Q99581 1-238); conditions: protein: recombinant; tags: N-terminal GST; dsDNA, one strand shown
T7 sequence: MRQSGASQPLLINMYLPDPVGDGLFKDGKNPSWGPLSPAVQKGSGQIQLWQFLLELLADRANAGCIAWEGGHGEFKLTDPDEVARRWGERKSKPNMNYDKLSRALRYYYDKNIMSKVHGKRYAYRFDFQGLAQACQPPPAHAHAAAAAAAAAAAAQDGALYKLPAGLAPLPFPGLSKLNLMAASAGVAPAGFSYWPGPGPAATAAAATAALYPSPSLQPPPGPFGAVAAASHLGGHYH
Method in brief: as §1

ETV5 = ETV5 (Homo sapiens, UniProt P41161 1-510); conditions: protein: recombinant; tags: N-terminal GST; dsDNA, one strand shown
Chain of ETV5 (P41161 whole entry): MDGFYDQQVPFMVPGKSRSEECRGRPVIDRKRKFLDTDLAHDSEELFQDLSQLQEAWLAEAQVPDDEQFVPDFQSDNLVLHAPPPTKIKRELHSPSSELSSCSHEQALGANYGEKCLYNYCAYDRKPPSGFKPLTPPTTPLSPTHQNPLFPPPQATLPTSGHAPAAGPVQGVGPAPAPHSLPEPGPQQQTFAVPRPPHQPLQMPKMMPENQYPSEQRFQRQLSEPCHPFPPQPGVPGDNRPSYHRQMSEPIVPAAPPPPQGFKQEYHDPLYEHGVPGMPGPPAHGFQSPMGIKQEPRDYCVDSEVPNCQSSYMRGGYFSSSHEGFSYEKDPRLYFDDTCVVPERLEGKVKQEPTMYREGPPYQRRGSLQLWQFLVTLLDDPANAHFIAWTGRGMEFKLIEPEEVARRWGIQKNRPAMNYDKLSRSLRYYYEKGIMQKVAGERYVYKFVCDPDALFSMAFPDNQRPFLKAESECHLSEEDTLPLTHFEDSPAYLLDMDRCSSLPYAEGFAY
Method in brief: as §1

HSF1 = HSF1 (Homo sapiens, UniProt Q00613 1-529); conditions: protein: recombinant; tags: N-terminal GST; chain copies: 3; dsDNA, one strand shown
Chain of HSF1 (Q00613 whole entry): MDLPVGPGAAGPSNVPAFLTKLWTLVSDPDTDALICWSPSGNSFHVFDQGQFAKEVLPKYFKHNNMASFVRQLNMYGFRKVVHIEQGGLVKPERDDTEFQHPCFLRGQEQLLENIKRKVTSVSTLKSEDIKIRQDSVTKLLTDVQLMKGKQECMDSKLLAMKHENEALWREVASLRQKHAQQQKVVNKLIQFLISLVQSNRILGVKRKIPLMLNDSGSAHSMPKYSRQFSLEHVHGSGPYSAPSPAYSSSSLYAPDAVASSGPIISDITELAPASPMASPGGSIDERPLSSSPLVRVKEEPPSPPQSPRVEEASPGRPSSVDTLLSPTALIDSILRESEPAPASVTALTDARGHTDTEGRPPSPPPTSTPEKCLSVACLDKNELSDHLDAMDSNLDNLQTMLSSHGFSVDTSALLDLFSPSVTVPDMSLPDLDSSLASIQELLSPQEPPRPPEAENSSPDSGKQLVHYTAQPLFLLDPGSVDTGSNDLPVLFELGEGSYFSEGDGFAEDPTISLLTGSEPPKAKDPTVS
Method in brief: as §1

SPIC = biological target: T8, SPIC (Homo sapiens, UniProt Q8N5J4 1-248); conditions: protein: recombinant; tags: N-terminal GST; dsDNA, one strand shown
T8 sequence: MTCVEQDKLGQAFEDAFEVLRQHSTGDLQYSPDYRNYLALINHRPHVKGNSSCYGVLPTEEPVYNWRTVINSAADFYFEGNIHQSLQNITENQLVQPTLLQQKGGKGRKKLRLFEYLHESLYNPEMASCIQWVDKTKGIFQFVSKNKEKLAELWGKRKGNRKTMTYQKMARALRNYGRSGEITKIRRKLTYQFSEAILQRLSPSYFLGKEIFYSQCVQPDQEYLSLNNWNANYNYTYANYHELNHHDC
Method in brief: as §1

ELF4 = ELF4 (Homo sapiens, UniProt Q99607 1-663); conditions: protein: recombinant; tags: N-terminal GST; dsDNA, one strand shown
Chain of ELF4 (Q99607 whole entry): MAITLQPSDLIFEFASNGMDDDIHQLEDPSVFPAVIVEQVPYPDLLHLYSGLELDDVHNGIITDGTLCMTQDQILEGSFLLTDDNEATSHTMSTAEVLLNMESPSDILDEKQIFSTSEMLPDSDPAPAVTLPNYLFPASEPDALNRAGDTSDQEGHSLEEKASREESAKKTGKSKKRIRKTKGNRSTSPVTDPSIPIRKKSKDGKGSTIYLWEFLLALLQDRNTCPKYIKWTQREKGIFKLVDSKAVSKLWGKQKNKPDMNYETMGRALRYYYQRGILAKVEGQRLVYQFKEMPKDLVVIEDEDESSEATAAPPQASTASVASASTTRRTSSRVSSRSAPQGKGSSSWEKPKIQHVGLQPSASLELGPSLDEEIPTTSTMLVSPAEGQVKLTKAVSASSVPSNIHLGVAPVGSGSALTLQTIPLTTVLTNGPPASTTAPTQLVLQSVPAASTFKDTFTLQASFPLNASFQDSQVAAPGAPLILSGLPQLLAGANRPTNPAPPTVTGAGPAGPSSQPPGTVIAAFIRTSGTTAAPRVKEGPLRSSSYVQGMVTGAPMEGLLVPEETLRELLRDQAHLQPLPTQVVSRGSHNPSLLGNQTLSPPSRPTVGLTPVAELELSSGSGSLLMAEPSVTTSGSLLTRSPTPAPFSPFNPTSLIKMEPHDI
Method in brief: as §1

ELK4 = biological target: T9, ELK4 (Homo sapiens, UniProt P28324-2 1-405); conditions: protein: recombinant; tags: N-terminal GST; dsDNA, one strand shown
T9 sequence: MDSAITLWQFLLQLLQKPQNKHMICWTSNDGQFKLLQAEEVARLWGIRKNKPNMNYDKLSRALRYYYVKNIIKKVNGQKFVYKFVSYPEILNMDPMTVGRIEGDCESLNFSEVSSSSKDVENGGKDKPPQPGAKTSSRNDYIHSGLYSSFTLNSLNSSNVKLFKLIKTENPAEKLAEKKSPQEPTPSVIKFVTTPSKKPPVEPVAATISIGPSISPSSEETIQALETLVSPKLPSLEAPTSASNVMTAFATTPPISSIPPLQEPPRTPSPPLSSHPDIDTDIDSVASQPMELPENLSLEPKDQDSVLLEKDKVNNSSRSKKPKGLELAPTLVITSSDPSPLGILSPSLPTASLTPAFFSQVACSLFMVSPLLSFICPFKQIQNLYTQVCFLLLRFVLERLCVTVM
Method in brief: as §1

ETV2 = biological target: T10, ETV2 (Homo sapiens, UniProt O00321 1-342); conditions: protein: recombinant; tags: N-terminal GST; dsDNA, one strand shown
T10 sequence: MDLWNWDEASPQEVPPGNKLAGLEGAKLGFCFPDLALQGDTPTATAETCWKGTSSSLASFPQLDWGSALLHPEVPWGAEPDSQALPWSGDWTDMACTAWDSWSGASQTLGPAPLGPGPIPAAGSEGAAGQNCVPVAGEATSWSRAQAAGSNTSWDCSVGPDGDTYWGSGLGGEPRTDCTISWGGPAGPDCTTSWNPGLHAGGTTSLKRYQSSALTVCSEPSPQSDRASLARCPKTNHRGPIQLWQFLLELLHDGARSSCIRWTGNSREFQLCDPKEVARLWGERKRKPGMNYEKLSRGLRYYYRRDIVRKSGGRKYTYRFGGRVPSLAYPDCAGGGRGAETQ
Method in brief: as §1

ELF3 = biological target: T11, ELF3 (Homo sapiens, UniProt P78545 1-371); conditions: protein: recombinant; tags: N-terminal GST; dsDNA, one strand shown
T11 sequence: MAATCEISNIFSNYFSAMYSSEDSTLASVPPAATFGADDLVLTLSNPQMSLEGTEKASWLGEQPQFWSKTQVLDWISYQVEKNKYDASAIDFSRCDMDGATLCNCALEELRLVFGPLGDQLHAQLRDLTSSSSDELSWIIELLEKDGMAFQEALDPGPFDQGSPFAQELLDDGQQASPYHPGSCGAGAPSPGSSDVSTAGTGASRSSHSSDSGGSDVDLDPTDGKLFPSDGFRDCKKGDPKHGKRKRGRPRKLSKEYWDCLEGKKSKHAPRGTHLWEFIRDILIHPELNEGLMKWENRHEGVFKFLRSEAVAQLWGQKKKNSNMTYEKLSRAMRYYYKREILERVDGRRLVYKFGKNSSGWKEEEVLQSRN
Method in brief: as §1

CRX = CRX (Homo sapiens, UniProt O43186 1-299); conditions: protein: recombinant; tags: N-terminal GST; dsDNA, one strand shown
Chain of CRX (O43186 whole entry): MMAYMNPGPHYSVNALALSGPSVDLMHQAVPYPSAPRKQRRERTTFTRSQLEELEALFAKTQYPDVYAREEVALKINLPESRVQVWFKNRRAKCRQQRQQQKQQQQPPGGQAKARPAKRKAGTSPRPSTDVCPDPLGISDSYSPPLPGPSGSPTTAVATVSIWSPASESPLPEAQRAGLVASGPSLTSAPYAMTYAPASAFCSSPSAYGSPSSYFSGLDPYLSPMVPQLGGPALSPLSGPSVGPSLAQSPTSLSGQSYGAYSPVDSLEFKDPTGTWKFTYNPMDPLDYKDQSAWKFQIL
Method in brief: as §1

ETV1 = ETV1 (Homo sapiens, UniProt P50549 1-477); conditions: protein: recombinant; tags: N-terminal GST; dsDNA, one strand shown
Chain of ETV1 (P50549 whole entry): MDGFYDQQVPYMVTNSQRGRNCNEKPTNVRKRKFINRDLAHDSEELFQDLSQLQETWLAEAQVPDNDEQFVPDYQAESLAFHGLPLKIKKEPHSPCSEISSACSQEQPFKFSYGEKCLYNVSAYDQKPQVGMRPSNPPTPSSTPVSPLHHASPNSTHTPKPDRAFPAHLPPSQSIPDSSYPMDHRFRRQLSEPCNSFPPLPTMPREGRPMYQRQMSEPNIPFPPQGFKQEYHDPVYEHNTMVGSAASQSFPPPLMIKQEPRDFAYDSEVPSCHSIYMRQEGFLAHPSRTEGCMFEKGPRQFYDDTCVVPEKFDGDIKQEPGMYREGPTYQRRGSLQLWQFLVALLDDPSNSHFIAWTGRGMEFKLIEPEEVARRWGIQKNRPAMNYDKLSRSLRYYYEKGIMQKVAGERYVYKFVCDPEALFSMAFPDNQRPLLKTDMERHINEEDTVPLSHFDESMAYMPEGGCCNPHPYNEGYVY
Method in brief: as §1

Sequence: ATCATT
- binding signal (FLI1): 1.07 fold enrichment (6-mer frequency, TF over GST control)
- binding signal (ELK1): 1.05 fold enrichment (6-mer frequency, TF over GST control)
- binding signal (GABPA): 1.06 fold enrichment (6-mer frequency, TF over GST control)
- binding signal (ERG): 1.02 fold enrichment (6-mer frequency, TF over GST control)
- binding signal (ELF1): 1.05 fold enrichment (6-mer frequency, TF over GST control)
- binding signal (EHF): 1.01 fold enrichment (6-mer frequency, TF over GST control)
- binding signal (SPI1): 1.05 fold enrichment (6-mer frequency, TF over GST control)
- binding signal (ELK3): 1.01 fold enrichment (6-mer frequency, TF over GST control)
- binding signal (FEV): 1.08 fold enrichment (6-mer frequency, TF over GST control)
- binding signal (ETV5): 1.07 fold enrichment (6-mer frequency, TF over GST control)
- binding signal (HSF1): 1.18 fold enrichment (6-mer frequency, TF over GST control)
- binding signal (SPIC): 1.01 fold enrichment (6-mer frequency, TF over GST control)
- binding signal (ELF4): 1.05 fold enrichment (6-mer frequency, TF over GST control)
- binding signal (ELK4): 1.06 fold enrichment (6-mer frequency, TF over GST control)
- binding signal (ETV2): 1.15 fold enrichment (6-mer frequency, TF over GST control)
- binding signal (ELF3): 1.05 fold enrichment (6-mer frequency, TF over GST control)
- binding signal (CRX): 1.28 fold enrichment (6-mer frequency, TF over GST control)
- binding signal (ETV1): 1.06 fold enrichment (6-mer frequency, TF over GST control)
